Experimental findings from PubChem BioAssay (EPA / NIEHS) are described below.

Read-out in assay [1]: Macrophage colony-stimulating factor (MCSF), CSF1 (gene 1435)
Put plainly: BSK_LPS_MCSF: BioMAP Diversity Plus: LPS Assay for Macrophage colony-stimulating factor (MCSF) Biomarker Activity (AID 2283083). The note with it: primary human HUVEC with PBMC; actives raise or lower the signal. In a few lines: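 HUVEC + PBMC co-culture (human primary), 24 h post-dose; M-CSF by ELISA; gain/loss of signal fitted bidirectionally vs DMSO baseline.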

Read-out in assay [2]: Tissue Factor, F3 (gene 2152)
Put plainly: BSK_LPS_TissueFactor: BioMAP Diversity Plus: LPS Assay for Tissue Factor Biomarker Activity (AID 2283084). The note with it: primary human HUVEC with PBMC; actives raise or lower the signal. In a few lines: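 HUVEC/PBMC co-culture, LPS-activated; CD142 ELISA read 24 h post-dose; bidirectional curve fit vs DMSO negative control.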

Read-out in assay [3]: Tumor necrosis factor (Homo sapiens) (UniProt P01375)
The experiment in a line: BSK_LPS_TNFa: BioMAP Diversity Plus: LPS Assay for Tumour Necrosis Factor alpha (TNFa) Biomarker Activity (AID 2283085). The note with it: primary human HUVEC with PBMC; actives raise or lower the signal. In a few lines: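 TNFa was quantified by ELISA in LPS-activated co-cultures of human endothelial cells and PBMC, 24 h post-dosing. Both increases and decreases versus DMSO were fitted.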

Read-out in assay [4]: Vascular cell adhesion molecule 1 (VCAM1), VCAM1 (gene 7412)
The experiment in a line: BSK_LPS_VCAM1: BioMAP Diversity Plus: LPS Assay for Vascular cell adhesion molecule 1 (VCAM1) Biomarker Activity (AID 2283086). The note with it: primary human HUVEC with PBMC; actives raise or lower the signal. In a few lines:
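VCAM-1 quantified by ELISA in an LPS-activated co-culture of human endothelial cells and peripheral blood mononuclear cells, read 24 h post-treatment. Fitted in both directions versus DMSO; parallel SRB staining flags overt cytotoxicity.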

Read-out in a further assay: CD38, CD38 (gene 952)
Put plainly: BSK_SAg_CD38: BioMAP Diversity Plus: SAg Assay for CD38 Biomarker Activity (AID 2283087). The note with it: primary human HUVEC with PBMC; actives raise or lower the signal. In a few lines: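 CD38 quantified by ELISA (fluorescence) in a superantigen-activated endothelial cell–PBMC co-culture at 24 h post-dose. Activity fitted in both directions relative to DMSO; parallel SRB and Alamar Blue cytotoxicity read-outs.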

Read-out in another assay: CD40, CD40 (gene 958)
Put plainly: BSK_SAg_CD40: BioMAP Diversity Plus: SAg Assay for CD40 Biomarker Activity (AID 2283088). The conditions noted are these: primary human HUVEC with PBMC; actives raise or lower the signal. In a few lines:
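HUVEC/PBMC co-culture, 24 h post-dose; CD40 by ELISA, fluorescence intensity; bidirectional fit vs DMSO negative control.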

Read-out in another assay: CD69, CD69 (gene 969)
Put plainly: BSK_SAg_CD69: BioMAP Diversity Plus: SAg Assay for CD69 Biomarker Activity (AID 2283089). The note with it: primary human HUVEC with PBMC; actives raise or lower the signal. In a few lines:
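Endothelial/PBMC co-culture; chemical added; 24 h incubation; CD69 ELISA with fluorescence detection; bidirectional fit vs DMSO.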

Read-out in assay [5]: Monocyte Chemoattractant Protein-1 (MCP1), CCL2 (gene 6347)
The experiment in a line: BSK_SAg_MCP1: BioMAP Diversity Plus: SAg Assay for Monocyte Chemoattractant Protein-1 (MCP1) Biomarker Activity (AID 2283090). The note with it: primary human HUVEC with PBMC; actives raise or lower the signal. In a few lines: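 Values derive from bidirectional fitting of ELISA-measured MCP1 against DMSO controls. Readings were taken 24 h after dosing human vascular endothelial cells co-cultured with peripheral blood mononuclear cells under superantigen stimulation.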

Read-out in assay [6]: E-selectin (Homo sapiens) (UniProt P16581)
Put plainly: BSK_SAg_Eselectin: BioMAP Diversity Plus: SAg Assay for Eselectin Biomarker Activity (AID 2283091). The conditions noted are these: primary human HUVEC with PBMC; actives raise or lower the signal. In a few lines:
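E-selectin ELISA readout at 24 h post-dosing in human umbilical vein endothelial cell/PBMC co-culture; gain or loss of signal fitted relative to DMSO baseline.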

Read-out in assay [7]: Monokine induced gamma interferon (MIG), CXCL9 (gene 4283)
Put plainly: BSK_SAg_MIG: BioMAP Diversity Plus: SAg Assay for Monokine induced gamma interferon (MIG) Biomarker Activity (AID 2283092). The note with it: primary human HUVEC with PBMC; actives raise or lower the signal. In a few lines:
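Measures CXCL9 protein by ELISA in a human vascular primary-cell co-culture (umbilical vein endothelium with PBMC) 24 h after chemical addition. Activity is scored up or down from the DMSO control.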

Assay [8] is described as follows: BSK_SAg_PBMCCytotoxicity: PBMC Cytotoxicity Assessment in the BioMAP Diversity Plus: SAg Assay (AID 2283093).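 Also: fitted both ways against DMSO so a hit may be loss or gain of signal.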 The note with it: primary human HUVEC with PBMC. In a few lines:
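PBMC viability by Alamar Blue reduction, fluorescence read at 546/580 nm after 6 h dye exposure. Cells were dosed 1 h before SEB plus TSST-1 activation (20 ng/mL final each), then held 90 h; endothelial/PBMC human co-culture.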

Read-out in assay [9]: Interleukin-8 (IL8), CXCL8 (gene 3576)
The experiment in a line: BSK_SAg_IL8: BioMAP Diversity Plus: SAg Assay for Interleukin-8 (IL8) Biomarker Activity (AID 2283094). The conditions noted are these: primary human HUVEC with PBMC; actives raise or lower the signal. In a few lines: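 ELISA readout of IL-8 from a superantigen-activated endothelial/PBMC primary human co-culture, taken 24 h post-dosing and fitted in both directions against DMSO; parallel SRB total-protein staining flags overt cytotoxicity.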

A short description of assay [10]: BSK_SAg_Proliferation: Cell Proliferation Assessment in the BioMAP Diversity Plus: SAg Assay (AID 2283095).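 Also: relative cell number as total protein by SRB absorbance in sub-confluent culture.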 The note with it: primary human HUVEC with PBMC. In a few lines: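 Relative cell number in the endothelial cell/PBMC co-culture was quantified at 96 h by SRB staining (0.1% SRB, 10% TCA fixation, read at 560 nm). Curves were fitted in both directions relative to DMSO baseline.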

The nature of assay [11]: BSK_SAg_SRB: Viability Assessment in the BioMAP Diversity Plus: SAg Assay (AID 2283096).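 Also: cells read one day after compound addition; hits may be either gain or loss of signal compared with DMSO.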 The note with it: primary human HUVEC with PBMC. In a few lines: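 Compounds were added to a human vascular co-culture of umbilical vein endothelium and PBMC. After 24 h, parallel cultures were fixed with 10% TCA, stained with 0.1% sulforhodamine B and read at 560 nm. Gain or loss of signal was fitted relative to DMSO.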

Calls of active or inactive are those of the source. The calls were made as follows: active = hit-call score of the fitted dose curve at least 0.9, where 1 is the maximum; inactive = score below 0.9.

Sequence of E-selectin (Homo sapiens) (P16581 whole entry, looked up): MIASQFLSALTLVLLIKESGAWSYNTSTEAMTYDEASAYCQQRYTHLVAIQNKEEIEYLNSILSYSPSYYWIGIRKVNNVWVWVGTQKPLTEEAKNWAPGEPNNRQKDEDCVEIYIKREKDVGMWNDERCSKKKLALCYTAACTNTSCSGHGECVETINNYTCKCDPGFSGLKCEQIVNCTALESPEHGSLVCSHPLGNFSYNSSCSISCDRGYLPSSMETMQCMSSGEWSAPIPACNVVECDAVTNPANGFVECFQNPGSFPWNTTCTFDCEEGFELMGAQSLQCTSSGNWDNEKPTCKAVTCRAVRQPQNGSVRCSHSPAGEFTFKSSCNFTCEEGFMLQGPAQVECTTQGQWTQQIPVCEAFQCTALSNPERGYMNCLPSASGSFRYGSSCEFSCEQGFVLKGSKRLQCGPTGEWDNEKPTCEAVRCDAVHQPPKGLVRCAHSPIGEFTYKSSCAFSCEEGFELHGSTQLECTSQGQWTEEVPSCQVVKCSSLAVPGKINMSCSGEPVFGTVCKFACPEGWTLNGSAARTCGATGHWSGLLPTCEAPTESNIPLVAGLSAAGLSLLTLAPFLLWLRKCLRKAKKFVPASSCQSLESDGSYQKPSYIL
Sequence of Tumor necrosis factor (Homo sapiens) (P01375 whole entry, looked up): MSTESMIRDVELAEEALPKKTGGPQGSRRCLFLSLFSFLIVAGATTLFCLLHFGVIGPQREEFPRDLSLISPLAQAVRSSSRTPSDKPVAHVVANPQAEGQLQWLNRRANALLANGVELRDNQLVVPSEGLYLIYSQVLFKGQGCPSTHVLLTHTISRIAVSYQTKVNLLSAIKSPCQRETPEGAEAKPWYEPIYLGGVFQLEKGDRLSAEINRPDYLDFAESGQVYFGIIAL

`O=S(=O)(O)c1ccc(N=Nc2c(O)ccc3cc(S(=O)(=O)O)ccc23)cc1`: the outcome is “inactive” in assay [1]; “inactive” in [2]; “inactive” in [3]; “inactive” in assay [4]; “inactive” in the assay with CD38, CD38 (gene 952); “inactive” in the assay with CD40, CD40 (gene 958). The outcome is “inactive” with CD69, CD69 (gene 969); “inactive” in [5]; “inactive” in [6]; “inactive” in assay [7]; “inactive” in assay [8]; “inactive” in assay [9]. In addition, the result in assay [10] and in assay [11] was inactive.
`Cn1c(=O)c2[nH]cnc2n(C)c1=O`: the outcome is “inactive” in assay [1]; “inactive” in assay [2]; “inactive” in assay [3]; “inactive” in assay [4]; “inactive” with CD38, CD38 (gene 952); “inactive” with CD40, CD40 (gene 958). Further, the outcome with CD69, CD69 (gene 969) is “inactive”; in assay [5], “inactive”; in assay [6], “inactive”; in assay [7], “inactive”; in [8], “inactive”; in assay [9] it was “inactive”. For the same compound, the result in [10] and in assay [11] was inactive.
For `Cc1nc(-c2ccccn2)ncc1C(=O)Nn1cc(C)c2cc(F)ccc21`, the outcome in assay [1] was “inactive”; in assay [2], “inactive”; in assay [3], “inactive”; in [4], “inactive”; with CD38, CD38 (gene 952), “inactive”; with CD40, CD40 (gene 958), “inactive”. In addition, the outcome in the assay with CD69, CD69 (gene 969) is “inactive”; in assay [5], “inactive”; in [6], “inactive”; in assay [7], “inactive”; in assay [8], “inactive”; in [9], “inactive”. The result in assay [11] was inactive. The AC50 in assay [10] was 20 µM (active).
Consider `CC(C)CC(C)O` (stereo unspecified), for which the outcome was “inactive” in assay [1]; “inactive” in assay [2]; “inactive” in assay [3]; “inactive” in [4]; “inactive” in the assay with CD38, CD38 (gene 952); “inactive” with CD40, CD40 (gene 958). The outcome in the assay with CD69, CD69 (gene 969) was “inactive”; in assay [5], “inactive”; in assay [6], “inactive”; in [7], “inactive”; in assay [8], “inactive”; in assay [9], “inactive”. Further, the outcome in assay [10] and in [11] was inactive.
Consider `c1ccc2c(c1)-c1cccc3c1c-2cc1ccccc13`, for which the outcome in assay [1] is “inactive”; in assay [3] it was “inactive”; in [4], “inactive”; with CD38, CD38 (gene 952), “inactive”; with CD40, CD40 (gene 958), “inactive”; with CD69, CD69 (gene 969), “inactive”. In addition, the outcome in [5], in [7], in assay [8], in assay [9], in assay [10] and in assay [11] was inactive. Further, the AC50 is 0.552 µM (active) in assay [2] and 0.566 µM (active) in [6].
`CCOC(N)=O`: the outcome in [1] is “inactive”; in assay [2] it was “inactive”; in [3], “inactive”; in assay [4], “inactive”; with CD38, CD38 (gene 952), “inactive”; in the assay with CD40, CD40 (gene 958), “inactive”. The outcome with CD69, CD69 (gene 969) was “inactive”; in assay [5], “inactive”; in assay [6] it was “inactive”; in assay [7], “inactive”; in assay [8] it was “inactive”; in assay [9], “inactive”. Moreover, the outcome in assay [10] and in assay [11] was inactive.
Turning to `CCCCCCCCN(C)C`, the outcome in [1] was “inactive”; in assay [2] it was “inactive”; in assay [3], “inactive”; in [4], “inactive”; with CD38, CD38 (gene 952), “inactive”; with CD40, CD40 (gene 958), “inactive”. The outcome with CD69, CD69 (gene 969) was “inactive”; in assay [5], “inactive”; in assay [6] it was “inactive”; in assay [7], “inactive”; in assay [8] it was “inactive”; in [9] it was “inactive”. Further, the result in [10] and in [11] was inactive.
Turning to `FC(F)(F)COC(OCC(F)(F)F)OCC(F)(F)F`, the outcome was “inactive” in [1]; “inactive” in assay [2]; “inactive” in [3]; “inactive” in [4]; “inactive” in the assay with CD38, CD38 (gene 952); “inactive” in the assay with CD40, CD40 (gene 958). Moreover, the outcome was “inactive” with CD69, CD69 (gene 969); “inactive” in assay [5]; “inactive” in assay [6]; “inactive” in assay [7]; “inactive” in assay [8]; “inactive” in assay [9]. Moreover, the outcome in [10] and in assay [11] was inactive.
With `CCCCCCCC/C=C\CCCCCCCC(=O)OC[C@@H](O)[C@H]1OC[C@H](O)[C@H]1O`, the outcome in assay [1] is “inactive”; in [2], “inactive”; in [3], “inactive”; in assay [4], “inactive”; with CD38, CD38 (gene 952) it was “inactive”; with CD40, CD40 (gene 958) it was “inactive”. The outcome in the assay with CD69, CD69 (gene 969) is “inactive”; in assay [5], “inactive”; in assay [6], “inactive”; in assay [7], “inactive”; in assay [8], “inactive”; in [9] it was “inactive”. Moreover, the outcome in [10] and in assay [11] was inactive.

What is called AC50 is the midpoint of the concentration-response curve, whichever way the signal moves.
